# mHTT-CaM PPI inh: disrupts binding of mutant huntingtin to calmodulin. P42858. AlphaScreen His-mHTT/GST-CaM binding, luminescence. inhibition, % at 15 µM. actives 3.6% (n = 190,000);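 further: 0% = both proteins with DMSO and 100% = one protein alone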
# Target sequence (P42858 whole entry, looked up, stated change not applied): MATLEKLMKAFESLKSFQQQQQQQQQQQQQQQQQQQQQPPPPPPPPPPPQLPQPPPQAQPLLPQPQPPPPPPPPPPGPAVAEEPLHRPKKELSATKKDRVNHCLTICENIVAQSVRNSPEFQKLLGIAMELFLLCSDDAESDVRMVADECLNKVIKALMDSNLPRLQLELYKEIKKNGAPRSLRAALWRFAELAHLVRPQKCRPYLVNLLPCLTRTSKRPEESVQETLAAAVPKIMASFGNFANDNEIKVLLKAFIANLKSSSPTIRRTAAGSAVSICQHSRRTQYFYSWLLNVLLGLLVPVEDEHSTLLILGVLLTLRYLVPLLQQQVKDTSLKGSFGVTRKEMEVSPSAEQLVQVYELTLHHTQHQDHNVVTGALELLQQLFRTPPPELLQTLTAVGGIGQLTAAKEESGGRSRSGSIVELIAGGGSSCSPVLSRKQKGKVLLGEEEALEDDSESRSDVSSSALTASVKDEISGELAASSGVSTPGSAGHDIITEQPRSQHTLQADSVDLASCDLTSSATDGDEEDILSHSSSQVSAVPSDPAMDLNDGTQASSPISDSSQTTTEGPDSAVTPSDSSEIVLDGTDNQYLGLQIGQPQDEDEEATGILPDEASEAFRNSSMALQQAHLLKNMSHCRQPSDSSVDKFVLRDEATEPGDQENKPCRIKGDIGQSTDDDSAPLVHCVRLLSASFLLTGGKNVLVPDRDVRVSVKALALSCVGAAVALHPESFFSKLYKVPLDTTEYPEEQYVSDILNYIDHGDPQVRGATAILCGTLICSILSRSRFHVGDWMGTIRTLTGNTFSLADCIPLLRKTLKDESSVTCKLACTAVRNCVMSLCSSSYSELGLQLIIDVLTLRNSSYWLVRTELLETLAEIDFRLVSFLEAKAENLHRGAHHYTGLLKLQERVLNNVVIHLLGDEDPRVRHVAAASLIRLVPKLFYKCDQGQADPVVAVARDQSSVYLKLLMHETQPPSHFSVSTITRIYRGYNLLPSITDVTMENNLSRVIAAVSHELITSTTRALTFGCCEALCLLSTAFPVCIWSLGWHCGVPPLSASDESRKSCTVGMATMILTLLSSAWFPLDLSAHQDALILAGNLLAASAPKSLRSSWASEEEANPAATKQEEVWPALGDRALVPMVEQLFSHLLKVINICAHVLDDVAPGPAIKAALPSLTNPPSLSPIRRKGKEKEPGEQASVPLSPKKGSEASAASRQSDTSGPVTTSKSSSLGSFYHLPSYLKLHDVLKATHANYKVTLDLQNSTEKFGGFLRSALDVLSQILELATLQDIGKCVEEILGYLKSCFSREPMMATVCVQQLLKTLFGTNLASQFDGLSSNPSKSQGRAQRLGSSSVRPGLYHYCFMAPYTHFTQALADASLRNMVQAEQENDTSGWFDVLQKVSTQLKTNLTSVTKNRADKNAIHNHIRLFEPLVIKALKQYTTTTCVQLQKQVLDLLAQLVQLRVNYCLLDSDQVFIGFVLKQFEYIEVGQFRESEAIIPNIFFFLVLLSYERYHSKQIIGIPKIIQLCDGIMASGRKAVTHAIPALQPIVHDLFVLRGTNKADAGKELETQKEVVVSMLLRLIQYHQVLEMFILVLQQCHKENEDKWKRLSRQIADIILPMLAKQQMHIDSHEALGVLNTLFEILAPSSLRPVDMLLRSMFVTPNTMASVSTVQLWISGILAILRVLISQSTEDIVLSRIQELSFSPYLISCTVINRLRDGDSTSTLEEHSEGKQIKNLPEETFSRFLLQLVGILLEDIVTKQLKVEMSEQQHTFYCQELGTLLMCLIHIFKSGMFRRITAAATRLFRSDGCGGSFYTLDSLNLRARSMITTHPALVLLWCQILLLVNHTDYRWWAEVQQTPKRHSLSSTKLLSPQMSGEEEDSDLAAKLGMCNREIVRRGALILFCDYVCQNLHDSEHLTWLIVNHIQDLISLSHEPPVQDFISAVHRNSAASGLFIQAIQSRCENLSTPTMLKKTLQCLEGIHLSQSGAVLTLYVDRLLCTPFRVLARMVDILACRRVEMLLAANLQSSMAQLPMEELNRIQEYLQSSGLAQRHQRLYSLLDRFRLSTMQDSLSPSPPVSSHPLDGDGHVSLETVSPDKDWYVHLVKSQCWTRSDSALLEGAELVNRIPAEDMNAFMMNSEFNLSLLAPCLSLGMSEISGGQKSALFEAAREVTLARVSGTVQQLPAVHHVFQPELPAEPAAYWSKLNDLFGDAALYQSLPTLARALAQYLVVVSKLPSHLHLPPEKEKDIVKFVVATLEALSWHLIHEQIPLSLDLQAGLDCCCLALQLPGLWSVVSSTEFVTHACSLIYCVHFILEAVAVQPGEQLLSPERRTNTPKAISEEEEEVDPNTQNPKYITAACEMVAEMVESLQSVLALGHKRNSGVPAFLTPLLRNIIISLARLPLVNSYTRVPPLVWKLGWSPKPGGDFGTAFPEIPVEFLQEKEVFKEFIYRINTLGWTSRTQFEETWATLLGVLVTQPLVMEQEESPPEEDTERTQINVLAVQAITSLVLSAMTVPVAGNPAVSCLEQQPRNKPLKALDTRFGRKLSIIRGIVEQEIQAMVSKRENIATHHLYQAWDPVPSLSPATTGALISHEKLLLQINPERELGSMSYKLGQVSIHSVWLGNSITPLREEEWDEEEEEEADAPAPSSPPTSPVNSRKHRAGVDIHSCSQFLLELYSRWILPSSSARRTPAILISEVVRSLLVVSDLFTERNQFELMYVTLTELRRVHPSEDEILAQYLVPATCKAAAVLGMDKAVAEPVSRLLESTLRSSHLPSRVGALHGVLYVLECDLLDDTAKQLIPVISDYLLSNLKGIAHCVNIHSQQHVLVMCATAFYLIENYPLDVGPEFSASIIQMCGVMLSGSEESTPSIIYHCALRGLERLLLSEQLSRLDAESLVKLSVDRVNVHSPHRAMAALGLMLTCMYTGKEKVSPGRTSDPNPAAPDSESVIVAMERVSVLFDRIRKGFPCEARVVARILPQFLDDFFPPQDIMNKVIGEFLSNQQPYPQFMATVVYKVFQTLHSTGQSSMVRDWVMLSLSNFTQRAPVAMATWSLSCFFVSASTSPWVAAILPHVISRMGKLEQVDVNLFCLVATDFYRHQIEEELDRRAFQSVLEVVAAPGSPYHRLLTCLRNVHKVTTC
# Pf apPOL inh: Pf-apPOL DNA polymerase inhibition; Recombinant Pf-apPOL, molecular beacon fluorescence, 1.5 h; inhibition, % at 10 µM; actives 0.25% (n = 210,000); AID 1794808
# Starred values were filed as active, the others as inactive; i = inactive; / = not tested or not shown; + = active, no number. Shown are actives, neighbours in structure and some others; about 3.5% of the full set was active somewhere. No stated cut-off is given here; in the data, active means inhibition above about 50%; inactive means the rest.
SMILES,mHTT-CaM PPI inh,Pf apPOL inh
CCN(CC)c1ccc(C2C(C(=O)Nc3ccccn3)=C(C)NC3=C2C(=O)CCC3)cc1 (centres undefined),15,-2
O=C(NCCCO)/C(=C\c1ccc2c(c1)OCO2)NC(=O)c1ccco1,-1,-11
COc1nn(C)cc1C(=O)NCC(=O)N1CCc2ccccc2C1,-9,-5
CN1C(=O)c2cccnc2Sc2cc(NC(=O)c3ccc(F)cc3F)ccc21,25,-5
CCN1C(=O)NC(=O)/C(=C/c2cn(CCOc3ccc(F)cc3)c3ccccc23)C1=O,13,-4
CC(C)NC(=O)c1ccc(OCC2CCCN2C(=O)Cc2cccs2)cc1 (centres undefined),-1,-3
CCOC(=O)c1ccc(N=Cc2cc(I)cc(I)c2O)cc1,/,-26
Cc1ccc(NC(=O)N2CCC3(CC2)Nc2ccccc2-n2cccc23)cc1,12,-6
Cc1ccc(SC[C@H](CC(C)C)N2CCN(CCc3ccccc3)CCC2=O)cc1,80*,-6
COc1cc(C)ccc1S(=O)(=O)n1cnc2cc(C)c(C)cc21,-2,-3
O=C1Nc2ccccc2C12NN=C(c1ccccc1O)S2 (centres undefined),100*,-1
O=C1NC2(CCN(Cc3ccccc3)CC2)N=C1c1cccc(F)c1,16,-5
O=C(Cn1cnc2sc3c(c2c1=O)CCCC3)NCc1ccco1,10,-3
Cc1nc2c(ccc3nc(NC(=O)c4ccc5c(c4)OCCO5)sc32)s1,69*,1
CC(=O)N1CCc2cc(Br)cc(S(=O)(=O)NCCc3ccc(C)cc3)c21,38,-10
O=C(CSc1nnc(-c2ccco2)c(-c2ccco2)n1)Nc1ccccc1[N+](=O)[O-],74*,-3
COc1ccccc1C1(CNC(=O)CSCc2ccccc2)CCOCC1,0,-2
Cc1ccc(C2CC(c3cccs3)=NN2C(=O)CN(C)C(=O)C2CCCC2)cc1 (centres undefined),61*,-1
Cc1ccc(N2C(=O)C(C)SC23C(=O)Nc2ccccc23)cc1 (centres undefined),1,2
CCN(CC)CCC(c1ccc(N(C)C)cc1)c1c(OC)cc(OC)c2c1OC(=O)CC2c1ccc(N(C)C)cc1 (centres undefined),101*,0
O=C(O)C#Cc1ccc([N+](=O)[O-])cc1,-4,-12
O=C1OC(c2ccc(Cl)c([N+](=O)[O-])c2)=N/C1=C\c1cccs1,-2,9
O=C(CCCn1cccc1)Nc1ccc2c(c1)OCCO2,7,78*
O=C1CC(c2ccccc2Cl)CC2=C1C(c1coc3ccccc3c1=O)Nc1ccccc1N2 (centres undefined),26,10
COc1cc(C=Nc2ccccc2O)c([N+](=O)[O-])cc1OC,86*,-6
SMILES,mHTT-CaM PPI inh,Pf apPOL inh
COc1cc(C2C(C#N)=C(N)Oc3c2[nH]c(=O)[nH]c3=O)cc(OC)c1OC (centres undefined),-4,97*
CNC(=O)N1CC(c2nc(-c3ccc(F)cc3)no2)C2(CCOCC2)C1 (centres undefined),1,1
Cc1cc2c(cc1C)N[C@]1(C[C@H]3CCCC(=O)N4CC[C@@H](C1)[C@@H]34)C(=Nc1ccccc1C)N2,22,-1
NCCCCCCNc1nc2c(=O)[nH]cnc2n1C1OC(CO)C(O)C1O (centres undefined),-5,/
CC(=O)Nc1ccc(Nc2nc(-c3c(C)nc4ccccn34)cs2)cc1,21,-4
CN(C)c1ccc(C(O)(c2ccc(N(C)C)cc2)c2ccc(N(C)C)cc2)cc1,100*,-7
CC(C)(C)n1nc2c(c1NC(=O)COc1ccc(Cl)cc1Cl)CSC2,13,-3
Cc1ccccc1Cc1c(C)nc2c(C(=O)NCCc3ccccc3)cnn2c1C,51*,-5
Cc1cc(C)cc(NC(=O)CN2CCC(C(=O)Nc3ncc(C)s3)CC2)c1,-13,-5
CNC(=O)CC1=NC(C)(C)Cc2ccccc21,8,5
CN1CCCc2cc(C(CNC(=O)C(=O)Nc3ccc4c(c3)OCCO4)N(C)C)ccc21 (centres undefined),37,-10
CCOc1ccc(NC(=O)c2cc(N3CCOCC3)c3cc(C)ccc3n2)cc1,23,-4
COc1ccc(Nc2nc(N3CCOCC3)nc3ccccc23)c(OC)c1,-12,0
CCc1ccc(C(=O)N2CCC3(C2)C(=O)Nc2ccccc23)cc1 (centres undefined),42,-5
O=C(NC1CC1)c1ccc(OCC2CCCN(C(=O)Cc3cccs3)C2)cc1 (centres undefined),15,-6
Cc1cccc(NC(=O)C2CCCN(c3nccc4sccc34)C2)c1C (centres undefined),-4,-5
COc1ccccc1N=Cc1c(Nc2ccccc2OC)nc2c(C)cccn2c1=O,11,-9
CCCCNC(=O)c1c[nH]c2ccc(S(=O)(=O)N(C)c3ccc(Cl)cc3)cc2c1=O,7,-18
CCCn1ccc2sc(C)c(C(=O)N3CCN(c4ccccc4)CC3)c2c1=O,35,2
Cn1cnnc1SCC(=O)Nc1cccc(NC(=O)CSc2nncn2C)n1,0,-3
COc1ccc(CCN2COc3ccc4c5c(oc4c3C2)C(=O)c2ccccc2C5=O)cc1OC,44,-3
CC(C)OCCCNC(=O)CC(C(=O)N1CCc2ccccc21)n1ccnc1 (centres undefined),18,-7
COc1ccc(-c2cc3nc4c(c(=O)n3[nH]2)CN(C(=O)c2ccc(C)c(F)c2)CC4)cc1,80*,41
CCn1cnc2c1c(=O)n(C1CC1)c(=O)n2-c1ccc(F)cc1,-1,2
Cc1ccc(NC(=O)Cn2nc(N(C)C)c3ccccc3c2=O)cc1Cl,80*,-1
SMILES,mHTT-CaM PPI inh,Pf apPOL inh
O=c1[nH]c2ccccc2nc1C=C(O)c1ccco1,-4,-8
C=CCSc1nc2c(cc1C#N)CCCC2,-41,-11
COc1ccc(NC(=O)N2CCC3(CC2)Nc2cc(F)ccc2-n2cccc23)cc1,66*,-3
Cc1noc(-c2nn(C)c3c2CN(C(=O)NC(C)(C)C)CC3)n1,0,-4
O=C(CS(=O)(=O)Cc1ccccc1)Nc1nnc(-c2ccccc2Cl)o1,2,-29
CCC(NS(=O)(=O)c1ccc(Cl)c([N+](=O)[O-])c1)C12CC3CC(CC(C3)C1)C2 (centres undefined),99*,-4
COc1ccc(N(C)C(=O)c2nc(C)n(C3CCN(S(C)(=O)=O)CC3)c2C)cc1,86*,-12
COc1cc(N2Cc3ccccc3C2)ccc1C=O,72*,-5
COc1ccc(CONC(=Nc2ccc(C)cc2)c2nonc2N)cc1[N+](=O)[O-],-2,10
COc1ccc(/C=C2\N=C(c3ccc(OC)c(OC)c3)OC2=O)c(OC)c1,0,-6
O=C(Cc1ccccc1Cl)N1CCC2(C1)C(=O)Nc1ccccc12 (centres undefined),1,-6
O=C(Nc1ccc(F)c(Cl)c1)N1CCC2(CC1)Nc1cc(F)ccc1-n1cccc12,97*,2
O=C(/C=C/c1ccc2c(c1)OCO2)Nc1c2c(nn1-c1ccc([N+](=O)[O-])cc1)CSC2,37,-2
CCOc1ccc(N=c2scc(-c3ccc(Cl)s3)n2CCCO)cc1,35,-2
O=C(CSc1nnc(-c2ccco2)c(-c2ccco2)n1)Nc1nccs1,70*,9
CCCCN(C)C(=O)c1cc2c(n1C)CCN(Cc1cccc(F)c1)C2,45,-6
CCNC(=O)C1Cc2ccccc2N2CCN(c3ccccc3OC)CC12 (centres undefined),9,1
O=C(NC1CCCCC1)C1CC(=O)N(C2CCCC2)C1 (centres undefined),-2,-6
CC(C)C(NC(=O)C12CC3(C)CC(C)(CC(C)(C3)C1)C2)C(=O)O (centres undefined),7,-5
Cn1nc(C(=O)NCc2ccc(F)cc2)c2c1CCN(C(=O)C1CCC1)C2,28,-8
O=C(Cc1cccs1)NCCOc1ccc2nnc(-c3ccc(F)cc3)n2n1,-4,3
CN(CCc1ccccc1)c1cc2c(c3c1ccn3C)C1CCC2C1 (centres undefined),75*,-4

# Compound activity: PubChem BioAssay, University of Kansas High Throughput Screening Laboratory
